Over roughly 68,000 sequences, “fluorescence intensity (a.u.)” has its median near 9,100; the highest 2% begin near 16,000. The entries come from a sample that favours the highest values as a whole.
Molecular target: OsWRKY34 (Oryza sativa, UniProt Q0JBA9 1-250)
Test: protein-binding microarray (RPBM); PBS, 2% BSA, 51.3 ng/ul salmon testes DNA, 50 uM zinc acetate, 200 nM TF, 25 C, 1 h; high values mean tight binding
Settings: protein: recombinant; tags: N-terminal polyhistidine and DsRed monomer fusion (pET32a); label: CyDye5-dUTP incorporated in the synthesized complementary strand; 3' TTTTT single-stranded linker to array surface; dsDNA, one strand shown
Summary of the method: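 Binding signal is reported as fluorescence intensity per feature (arbitrary units) from an Axon 4000B scanner. Incubation used 200 nM of each Ni–NTA-purified, N-terminally polyhistidine- and DsRed-fused transcription factor from E. coli BL21-CodonPlus on a double-stranded custom Agilent array for 1 h at 25 °C, with 50 µM zinc acetate in the buffer, followed by washing.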

OsWRKY34, sequence (Q0JBA9 entry or part of it): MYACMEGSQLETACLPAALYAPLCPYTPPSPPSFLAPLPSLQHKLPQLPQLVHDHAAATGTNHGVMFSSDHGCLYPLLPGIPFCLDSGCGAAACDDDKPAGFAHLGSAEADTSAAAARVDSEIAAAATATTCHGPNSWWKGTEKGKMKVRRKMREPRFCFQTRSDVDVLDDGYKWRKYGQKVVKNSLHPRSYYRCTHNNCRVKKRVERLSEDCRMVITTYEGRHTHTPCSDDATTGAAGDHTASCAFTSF

Sequence	binding signal
TGTGGGACGATGGGGAGGTGTGGGGACGCACGCGGGGCGACGGAGTCACCTAGTGCAG	10200 fluorescence intensity (a.u.)
TGAGAAGCACCGCTCTCTCCTGCACCCGTCTCACGTGCACCGGAGTCACCTAGTGCAG	8300 fluorescence intensity (a.u.)
TATAGGTATTCACTACCTTATCATTTATTCATACCTTGTTCGGAGTCACCTAGTGCAG	8060 fluorescence intensity (a.u.)
CTTTTGGTCTTCCCTTTCTTTTCTTCTTCTTCTTCTTCTTCGGAGTCACCTAGTGCAG	10400 fluorescence intensity (a.u.)
TCTCCTCCCTCGTTTCTCCTGACACGCTCTCATCCTACAACGGAGTCACCTAGTGCAG	8660 fluorescence intensity (a.u.)
CGAAATGGGAGGCGGGGTTTAGGGTTTCCGGCGGGGAGGGCGGAGTCACCTAGTGCAG	25200 fluorescence intensity (a.u.)
ACACTACCTTAAAGAAACATCAGTGACATCTCCATCACTCCGGAGTCACCTAGTGCAG	8750 fluorescence intensity (a.u.)
ACATGTGGAGGGAACAGGGCGTGGAATCAAGGGTCGGGATCGGAGTCACCTAGTGCAG	8290 fluorescence intensity (a.u.)
AACAATCACCTAGGCTAAATGTTACTTCCTCCGTTTCACACGGAGTCACCTAGTGCAG	9190 fluorescence intensity (a.u.)
GTGCTACCTCCATCCCAATATACTTGTCGTTTTAAGTTTTCGGAGTCACCTAGTGCAG	11800 fluorescence intensity (a.u.)
ACCCCGTTCAACGCTCGCTTATATATATTCCCCTCTCGCACGGAGTCACCTAGTGCAG	8640 fluorescence intensity (a.u.)
GCGCGCGCCGGCCTCCGTCTTCCTCCGCGGGTGCGCCACCCGGAGTCACCTAGTGCAG	10400 fluorescence intensity (a.u.)
CATATTTTAATTTTAATGTATGACACCGTTGACTTTTCGACGGAGTCACCTAGTGCAG	16000 fluorescence intensity (a.u.)
TGCGTTTATTTATACCGTTGTCCTCGCGTACTGTTTTATTCGGAGTCACCTAGTGCAG	19400 fluorescence intensity (a.u.)
CTCCGCCGTCGCGTCCCCGCCGCCGCCGCCCGCCTTCCCCCGGAGTCACCTAGTGCAG	9960 fluorescence intensity (a.u.)
ACAAATGGTCAAACGTTGGTCGAAAAGTCAACGGCGTCATCGGAGTCACCTAGTGCAG	13700 fluorescence intensity (a.u.)
GGGGTGAACATTTCTTTCTTTCTGGTATTGTGGTTGAGGGCGGAGTCACCTAGTGCAG	19300 fluorescence intensity (a.u.)
GCCATTCTATAGGAGGTGGTGGGGAGGGTTTCGTGCTCCTCGGAGTCACCTAGTGCAG	10800 fluorescence intensity (a.u.)
GCTCTCATGGCCTCACACACCGCGCCATTGCCATCGTTTCCGGAGTCACCTAGTGCAG	17000 fluorescence intensity (a.u.)
GGTTTCGGTCTCGGTTTTTTCGGTTCGGTTCTTCGGTTCGCGGAGTCACCTAGTGCAG	9660 fluorescence intensity (a.u.)
CAAGGAGGGAGTTGATGGTGGGATTGATCATGGGAGTTATCGGAGTCACCTAGTGCAG	8560 fluorescence intensity (a.u.)

Sequence	binding signal
GGGATGGGGAAGGTCAGAGCCAATATGATCTGGTAACTCTCGGAGTCACCTAGTGCAG	9510 fluorescence intensity (a.u.)
TGCGGATGGGATGGAGAGCGCAGGAGGGGTGGGTTGTTGTCGGAGTCACCTAGTGCAG	10800 fluorescence intensity (a.u.)
GCATCCGTGTCCTTTGCCGAAGCCGAAGGCCCGCTCTCTCCGGAGTCACCTAGTGCAG	8900 fluorescence intensity (a.u.)
TTTACATATAATTTTCTTTAGGGTTTTATAGCTTTTTTAACGGAGTCACCTAGTGCAG	8600 fluorescence intensity (a.u.)
GTTGACTTTTTGACAAACGTTTGACTTTTCGTCTTATTCACGGAGTCACCTAGTGCAG	17400 fluorescence intensity (a.u.)
TCGTTCTTGGCTGGGTTTGGTTTGGTTTGGTTTGGTCTCGCGGAGTCACCTAGTGCAG	45500 fluorescence intensity (a.u.)
TTTGTCAATTGATGTATACATATGTGCTTTGTGTTCCTACCGGAGTCACCTAGTGCAG	11100 fluorescence intensity (a.u.)
CTCTCTCCACCCTCAGCCGCCACACTCCCATCCATTCTCCCGGAGTCACCTAGTGCAG	9060 fluorescence intensity (a.u.)
GTCTCCGCCATCGTTGTCGCCGTCGCCTCGCGCCACCACGCGGAGTCACCTAGTGCAG	8230 fluorescence intensity (a.u.)
ATGTGTGACTTGTCTTTTTAATTTTTTTTTTAATTTTTTTCGGAGTCACCTAGTGCAG	9610 fluorescence intensity (a.u.)
TATTTGACGTCGTTGACTTTTTAAAACATGTTTGACCATTCGGAGTCACCTAGTGCAG	30200 fluorescence intensity (a.u.)
CAAAGGTTCTAATGTTTGACCTCATTCTTATCTAAAACGACGGAGTCACCTAGTGCAG	9440 fluorescence intensity (a.u.)
TCTTTTGTATAGCACTGTACCGTATACAACACTGAATACACGGAGTCACCTAGTGCAG	8080 fluorescence intensity (a.u.)
ATTGTTTGTCCCGTCCCTACATCACGCCAAAAGTCACAACCGGAGTCACCTAGTGCAG	11800 fluorescence intensity (a.u.)
TGTTGTTATGTTTTTGTCATGATCTCACAAGCAATGTACACGGAGTCACCTAGTGCAG	11000 fluorescence intensity (a.u.)
GTATGCCATTCGCCCAAGATGCTTTTGCTTCGCATGGACCCGGAGTCACCTAGTGCAG	8540 fluorescence intensity (a.u.)
ATGGCTCGGTGGTGCACTATTTTTTTTTTAACTTAATTTGCGGAGTCACCTAGTGCAG	12100 fluorescence intensity (a.u.)
TTCGTGTTTTGCTGGAGTTGGAGTTGCTGCATTGGGTTTACGGAGTCACCTAGTGCAG	10700 fluorescence intensity (a.u.)
TCTCTTATACTGATTTTTGGGTCCAATCCCTTACCGTTGACGGAGTCACCTAGTGCAG	8150 fluorescence intensity (a.u.)
GGATTCGGAGGCGGGTGGGAGTGGGAGAGTGAGAGGGGCTCGGAGTCACCTAGTGCAG	16200 fluorescence intensity (a.u.)
CGCCGGTACGTTTTCCCCGCCGCCGCCTTTCCGGCCGGCCCGGAGTCACCTAGTGCAG	8950 fluorescence intensity (a.u.)

Sequence	binding signal
AAAAAGTCAACGGCGTCAAACATATTGAAACGGAGGGAGTCGGAGTCACCTAGTGCAG	8240 fluorescence intensity (a.u.)
AAGTTACTTTTATTTTTTTCTAGTCAAACTACTTAGACTTCGGAGTCACCTAGTGCAG	8740 fluorescence intensity (a.u.)
GGTATCTGTTGCTGCTTGCTGGTTCTCGTGCTATTGTTCTCGGAGTCACCTAGTGCAG	19900 fluorescence intensity (a.u.)
GAGCGCGCGCGTTGGGCGGGAGGGGTTTGGTTGGTGAGCGCGGAGTCACCTAGTGCAG	11800 fluorescence intensity (a.u.)
GCTGCTCGGATTTGATTGATTGATTGATTGGCGGGTGGTCCGGAGTCACCTAGTGCAG	8590 fluorescence intensity (a.u.)
TGGTTTGGTTTGGTTCTTTGTTGTTGCTGCCGCTGCCGCGCGGAGTCACCTAGTGCAG	31400 fluorescence intensity (a.u.)
TAGCTCGGATTCTGCCCCTAATCCCGCCGTCCGCCTCCGCCGGAGTCACCTAGTGCAG	8490 fluorescence intensity (a.u.)
TCATTGCACCTCTCATTTAACAAGGGATATAATAGTTCTTCGGAGTCACCTAGTGCAG	8360 fluorescence intensity (a.u.)
ACTTTGATCATAAAATGAGTTACTCTTACTTTCTTTTATTCGGAGTCACCTAGTGCAG	8920 fluorescence intensity (a.u.)
CCCCTCGCCGCCCTCTCTCTCACAGTCTCACGCATCCCATCGGAGTCACCTAGTGCAG	8440 fluorescence intensity (a.u.)
ACTTTCCTACACACAAACTTTCAACTTTTTCATCACATCGCGGAGTCACCTAGTGCAG	8900 fluorescence intensity (a.u.)
CCTCGTTCTTCTTCTTCTCTCTCTGGTTTTACATTTTTACCGGAGTCACCTAGTGCAG	10300 fluorescence intensity (a.u.)
AAACATGTGCTAAAAAGTCAACGGTGTCAAACATTTTGAACGGAGTCACCTAGTGCAG	10400 fluorescence intensity (a.u.)
TGTGTTGGTGATGTCGATGTGTGGGTGGTGGTTTTTTTTTCGGAGTCACCTAGTGCAG	13800 fluorescence intensity (a.u.)
CATGTGCTAAAAAGTCAACGGTATCAAACATTTTTAAACGCGGAGTCACCTAGTGCAG	15800 fluorescence intensity (a.u.)
CGCCGTTGACTTTTTGTTTAACGTTTGACCATTTGTCTTACGGAGTCACCTAGTGCAG	24400 fluorescence intensity (a.u.)
ATAGGTGCCGGTTCTATTTTGGTATAGGGGTCGGTTGTTTCGGAGTCACCTAGTGCAG	11700 fluorescence intensity (a.u.)
AGTTTTGGGGTGAATTCAATTGAGGTTGCTACAGTTTAATCGGAGTCACCTAGTGCAG	8760 fluorescence intensity (a.u.)
GGCCTCGTCTCCTACCTCGCCGACCCCGACCCCGACCACGCGGAGTCACCTAGTGCAG	8440 fluorescence intensity (a.u.)
CTATCAATTCGCTCTATTATGTCGCTCAATTCTCTCTCGCCGGAGTCACCTAGTGCAG	8650 fluorescence intensity (a.u.)

Source: paper PMC7819943, “Rice protein-binding microarrays: a tool to detect cis-acting elements near promoter regions in rice”
